# Measurements: PubChem BioAssay (NCI)
# “And” between values parts separate entries of the source, which are not always exact repeats. Equal entries are not always repeated. The panel holds about 83,000 compounds, 20% with a hit somewhere; the sample as a whole holds those more often.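 Single-dose data. Exposure time 48 hours. Values below 10 considered active.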 Unmarked numbers belong to inactive results. The source made the active and inactive calls.
# Tested on: MDA-MB-468 breast
# Assay: NCI-60 one-dose screen, 48 h (100 = growth as untreated, 0 = no growth, -100 = all killed)
# Settings: 10 µM unless noted
row,Compound,growth
1,O=c1ccn(C2OC(CO)C(O)C2F)c(=O)[nH]1 (stereo not given),105%
2,CCCCNCC(O)c1cc2c(Cl)cc(Cl)cc2c2cc(C(F)(F)F)ccc12 (stereo not given),-86.2% (active)
3,Nc1ncc(C#Cc2cncc(NC(=O)c3cccc(C(F)(F)F)c3)c2)c2cccnc12,92.5%
4,COc1ccc(-c2nn(-c3ccc(Cl)cc3)cc2-c2nc3ccccc3[nH]2)cc1,106%
5,COc1cc2nc(N3CCCC3)nc(Nc3ccccc3)c2cc1OC,-38.2% (active)
6,COc1ccc(C2c3[nH]c4ccc(Cl)cc4c3CCN2c2oc(CO)nc2C#N)cc1 (stereo not given),25.2%
7,COc1ccc(-n2c(N)c(-c3nc4ccccc4[nH]3)cc(C#N)c2=O)cc1,93.1%
8,CN(C)c1ccc(N=Cc2ccc(N3CCOCC3)cc2)cc1,57.5%
9,COc1ccc(/C=C2\Oc3cc(C)c(Cl)cc3C2=O)cc1OC,110%
10,CC(C(=O)O)n1cc(C#N)c(=O)[nH]c1=O (stereo not given),103% and 107%
11,O=C(C=C=Nc1ccccc1)C(=O)N=C=Cc1ccccc1,22%
12,Nc1c(C(=O)O)[nH]c(=O)[nH]c1=O,103%
13,COc1cc2c(cc1OC)-c1ccc3cc4c(cc3c1N(CCCN1CCCCC1)C2)OCO4,56.5%
14,Cc1cc(=O)[nH]n1-c1cc(Cl)ccc1N,110%
15,N=C(N)c1nn(C2OC(CO)C(O)C2O)c2nc[nH]c(=O)c12 (stereo not given),-59% (active)
16,NS(=O)(=O)c1ccc(CCN2C(=O)/C(=C\c3ccccc3)C=C2c2ccc(Cl)cc2)cc1,103%
17,Cc1cc(Br)c(C)cc1Br,92.2%
18,CCOC(=S)Sc1ccc([N+](=O)[O-])cc1[N+](=O)[O-],52.7%
19,N#Cc1c(-c2ccc(Cl)cc2)nc(SCc2ccc([N+](=O)[O-])cc2)nc1N1CCNCC1,-44.2% (active)
20,CC1(C)CC(=O)c2cc3c(N)c(C(=O)Nc4ccc(Cl)cc4)sc3nc2C1,110%

row,Compound,growth
1,O=[N+]([O-])c1ccc(N/N=C(/C(=N/Nc2ccc([N+](=O)[O-])cc2)c2ccccc2)c2ccccc2)cc1,80.6%
2,CC(=O)Cc1ccc(-c2ccccc2)cc1,93.7%
3,Cc1ccc(Nc2nc(N)c3ccccc3n2)cc1Cl,48%
4,NC1[C@H](c2c[nH]c3ccccc23)c2c([nH]c3ccccc23)[C@H]1c1c[nH]c2ccccc12 (stereo not given in full),106%
5,Cc1nc2sc(C(=O)Nc3cccc4c3OCCO4)c(N)c2cc1C(C)O (stereo not given),3.42% (active)
6,COc1cc(NC(C)CCCN)c2ncccc2c1Sc1ccc(Cl)cc1 (stereo not given),-2.79% (active)
7,COC(=O)c1ccc2c(c1)nc(-c1ccc(Cl)cc1)n2-c1cc(C(C)(C)C)[nH]n1,37.4%
8,CS(=O)(=O)c1ncc(-c2ccccc2)cn1,95.6%
9,CCOC(=O)C1=C(C)NC(=O)NC1c1c(Cl)n(CCCl)c2ccccc12 (stereo not given),97.2%
10,CCC(=O)Oc1ccc(/C(=C(\C)c2ccccc2)c2ccc(OCCN3CCCCC3)cc2)cc1,70.3%
11,COc1ccc(/C=N/Nc2nc3ccccc3s2)cc1,84.8%
12,O=c1[nH]c(-c2cn(-c3ccc(Cl)cc3)nn2)nc2ccccc12,77.1%
13,CCN1CCN(C(=O)[C@]23CC[C@@H](C)[C@H](C)[C@@H]2C2=CC[C@@H]4[C@@]5(C)C/C(=C/c6cccnc6)C(=O)C(C)(C)[C@@H]5CC[C@@]4(C)[C@]2(C)CC3)CC1,16.4%
14,O=C1/C(=C/c2ccc(Cl)c(Cl)c2)CN(C(=O)CCN2CCC(=NO)CC2)C/C1=C\c1ccc(Cl)c(Cl)c1,-72.3% (active)
15,Cc1cc(N2CCCC2)nc(N(CCCNc2ccnc3cc(Cl)ccc23)Cc2ccc3c(c2)OCO3)n1,-47.4% (active)
16,O=C(O)c1ccc(Nc2ncc3c(n2)-c2ccc(Cl)cc2C(c2c(F)cccc2F)=NC3)cc1,35%
17,Cc1c(CC(=S)N2CCOCC2)nnn1-c1cccc(C(F)(F)F)c1,117%
18,COc1ccc(-c2[nH]nc(N)c2-c2cc(OC)c3c(c2)OCO3)cc1,33.5%
19,CS(=O)(=O)c1nccc(-c2c(-c3cccc(OCc4ccc(F)cc4)c3)nc3sccn23)n1,-63.6% (active)
20,c1ccc(CCn2cccc2)nc1,114%
